In PubChem BioAssay (NCATS):
Results filed as inconclusive are left out. A number with no mark means an inactive call. Calls come from the whole dose curve; as a rule, active = well fitted cell-killing curve with a large enough effect; inconclusive = small, poorly fitted or top-dose-only effect, or effect the other way; inactive = flat fitted curve, though single readings scatter.

What follows are compounds tested on PA-1 (assay: Primary qHTS to identify gynecologic anti-cancer compounds using libraries of approved drugs and bioactive compounds (AID 1345084; note: nearly all actives have a fitted effect of over 55% in size)). Details: Gynecologic cancer cell panel viability, ATPlite luminescence, 48 h; series mostly up to 57.5 µM; activity change, negative = cytotoxicity: at the top concentration.
Summary of the method: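 Cells, 1,000 per well, were allowed to settle for 16 h at 37 C before compound addition. Five concentrations were tested for 48 h, and viability was read by ATPlite luminescence after 15 min at room temperature.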
% is set by controls: 0 for no effect and ±100 for the full control effect.

Structure (SMILES) | activity change, negative = cytotoxicity
CC1(C)C[C@H](O)C[C@@]2(C)[C@H]1[C@H](O)C=C1COC(=O)[C@@]12O | 0.871%
CC(=O)OC12CC(C)C(OC(=O)c3ccccc3)C1/C=C(/C)C(OC(=O)c1ccccc1)CC(=O)C(C)(C)/C=C/C(C)C2=O (configuration not stated) | -24.5% [at 25.3 µM]
C/C=C(\C)C(=O)OC[C@H]1O[C@@H](O[C@H]2[C@@H](O[C@H]3O[C@H](COC(=O)/C(C)=C/C)[C@@H](O)[C@H](O)[C@H]3O[C@@H]3O[C@H](CO)[C@@H](O)[C@H](OC(=O)/C(C)=C/C)[C@H]3O)O[C@H](COC(=O)/C(C)=C/C)[C@@H](O)[C@@H]2O)[C@H](O)[C@@H](O)[C@@H]1O | -18.4% [at 11.6 µM]
COc1ccc(C(=O)OC2C3C=COC(OC4OC(CO)C(O)C(O)C4O)C3C3(CO)OC23)cc1OC (configuration not stated) | -2.04% [at 25.3 µM]
N#Cc1cccc(-c2nc(-c3cccnc3)no2)c1 | 4.8% [at 25.3 µM]
Cc1oc2nc3c(c(NC(=O)CN4CCCC4=O)c2c1C)CCCC3 | 0.362%
O=C(/C=C/c1ccc(O)c(O)c1)OC[C@H]1O[C@@H](OC2CCCCC2O)[C@H](O)[C@@H](O)[C@@H]1O (some centres not stated) | -1.16% [at 25.3 µM]
Cc1cccc(-c2nn3c(c2-c2ccnc4ccc(C(N)=O)cc24)CCC3)n1 | -6.3%
NC1=NC2(c3cc(NC(=O)c4ccc(F)cn4)ccc3F)COCC2CS1 (configuration not stated) | 1.55%
CC(CNS(=O)(=O)C(C)C)c1ccc(-c2ccc(C#N)cc2)cc1 (configuration not stated) | -25.1%
COC1CC(O[C@H]2CC[C@@]3(C)C(=CC[C@]4(O)C3[C@H](O)[C@@H](O)[C@]3(C)[C@@H]([C@H](C)O)CC[C@@]34O)C2)OC(C)C1OC1CC(OC)C(OC2CC(OC)C(OC3OC(C)C(OC4OC(CO)C(O)C(O)C4O)C(OC)C3O)C(C)O2)C(C)O1 (some centres not stated) | -4.49% [at 11.6 µM]
CC1CCC2(C)CCC3(C)C(=CCC4C5(C)CCC(O)C(C)(C(=O)O)C5CCC43C)C2C1C (configuration not stated) | 6.25% [at 25.3 µM]
NC(N)=NCCC[C@H](NC(=O)c1sccc1NS(=O)(=O)c1cccc2nsnc12)C(=O)O | -2.31%
CC[C@@H](C)[C@H](N)C(=O)N1Cc2ccccc2C1 | 3.93%
Cc1cc(-c2nncc3c(C(C)(C)C)c(OCc4ncnn4C)nn23)no1 | -1.35%
C/C=C/C=C/C(O)=C1/C(=O)[C@]2(C)C3/C(=C(O)/C=C/C=C/C)C(=O)C4(C)C1[C@]1(C)O[C@@]4(O)[C@@]3(C)O[C@@]12O | -4.77% [at 25.3 µM]
C/C=C(/C)C(=O)O[C@H]1C[C@]2(C)O[C@@H]2[C@@H](OC(C)=O)[C@@]2(C)CC[C@@](O)(C(C)C)[C@H]12 | 4.7% [at 38.5 µM]
O=C(c1c2ccccc2cc2ccccc12)N1CCC(N2CCC[C@@H](C(=O)N3CCOCC3)C2)CC1 | -1.46%
C[C@]1(OC(=O)/C=C\c2ccc(O)cc2)C[C@@H](O)[C@]2(O)C=CO[C@@H](O[C@@H]3O[C@H](CO)[C@@H](O)[C@H](O)[C@H]3O)C12 (some centres not stated) | 6.86% [at 25.3 µM]

Structure (SMILES) | activity change, negative = cytotoxicity
C[C@H]1CC[C@@]2(OC1)O[C@H]1CC3C4CC[C@H]5C[C@@H](O[C@@H]6O[C@H](CO)[C@H](O[C@@H]7O[C@H](CO)[C@@H](O)[C@H](O[C@@H]8OC[C@@H](O)[C@H](O)[C@H]8O)[C@H]7O[C@@H]7O[C@H](CO)[C@@H](O)[C@H](O)[C@H]7O)[C@H](O)[C@H]6O)[C@H](O)C[C@]5(C)C4=CC(=O)[C@]3(C)[C@H]1[C@@H]2C (some centres not stated) | 7.95% [at 11.6 µM]
COc1cc(C(=O)OCC2=CCC3C(C(=O)O)=COC(O[C@@H]4O[C@H](CO)[C@@H](O)[C@H](O)[C@H]4O)C23)ccc1O (some centres not stated) | -2.45% [at 25.3 µM]
C/C=C/C=C/C=C/C(=O)N(C)C(C(=O)NC(C)C(=O)N1CCCC1C(N)=O)C(C)C (configuration not stated) | 13.8% [at 25.3 µM]
O=C(O)CC1CCC(c2ccc(-c3ccc(Nc4ccc(C(F)(F)F)nc4)cn3)cc2)CC1 (configuration not stated) | 7.72%
C=CC(C)(O)CC/C=C(\C)C(=O)O[C@@H]1[C@@H](O)[C@H](OC(C)(C=C)CC/C=C(\C)C(=O)O[C@@H]2O[C@H](CO)[C@@H](O)[C@H](O)[C@H]2O)O[C@H](CO)[C@H]1OC(=O)/C(C)=C/CCC(C)(O)C=C (some centres not stated) | 3.07% [at 11.6 µM]
C[C@@H]1O[C@@H](O[C@H]2[C@H](O)[C@@H](O[C@@H]3O[C@H](CO)[C@H](O)[C@H](O)[C@H]3O)[C@H](O[C@H]3CC[C@@]4(C)C(CC[C@]5(C)C4CC=C4[C@@H]6CC(C)(C)CC[C@]6(C(=O)O[C@@H]6O[C@H](CO)[C@@H](O)[C@H](O)[C@H]6O)CC[C@]45C)C3(C)C)O[C@@H]2C(=O)O)[C@H](O)[C@H](O)[C@H]1O (some centres not stated) | 7.27% [at 11.6 µM]
O=C(O)Cc1cn([C@@H]2OC[C@@H](O[C@@H]3O[C@H](CO)[C@@H](O)[C@H](O)[C@H]3O)[C@H](O)[C@H]2O[C@@H]2O[C@H](CO)[C@@H](O)[C@H](O)[C@H]2O)c2ccccc12 | 3.66% [at 25.3 µM]
CCC(C)/C=C(C)/C=C/C(=O)C1CCC(O)C(C)(O)C1=O (configuration not stated) | 5.15%
COc1cn(-c2ccc(-n3cccn3)cc2F)nc(-c2ccnn2-c2ccccc2)c1=O | 6.38%
CCC1(O)CC2c3cc(OC)c(OC)cc3CCN2CC1CC(C)C (configuration not stated) | -0.859%
CC(C)=C1C[C@@]2(C)C(=CC1=O)CC[C@@H](O)[C@@H]2C | 0.816%
COC(=O)C(Cc1ccccc1)NC(=O)c1ccccc1 (configuration not stated) | -4.35%
C/C(=C\CCC(C)C1CC(O)C2(C)C3CCC4C(C)(C)C(OC5OCC(O)C(O)C5O)CCC45CC35CC(O)C12C)C(=O)O (configuration not stated) | 20.6% [at 25.3 µM]
CSCC1OC(n2cnc3c(=O)[nH]cnc32)C(O)C1O (configuration not stated) | 7.25%
C[C@@H]1O[C@@H](O[C@H]2[C@H](OC(=O)[C@]34CCC(C)(C)C[C@H]3C3=CCC5[C@@]6(C)CC[C@H](O[C@@H]7O[C@H](CO[C@@H]8OC[C@H](O)[C@H](O)[C@H]8O)[C@@H](O)[C@H](O)[C@H]7O)C(C)(C)C6CC[C@@]5(C)[C@]3(C)C[C@H]4O)OC[C@@H](O)[C@@H]2O)[C@H](O)[C@H](O[C@@H]2OC[C@](O)(CO)[C@H]2O)[C@H]1O[C@@H]1OC[C@H](O)[C@H](O[C@@H]2OC[C@@H](O)[C@H](O)[C@H]2O)[C@H]1O (some centres not stated) | -3.2% [at 6.55 µM]
C[C@@H]1[C@H](O)[C@@H]2OC(=O)C3=C2[C@H](CCC3)[C@@]12C[C@@H](c1ccoc1)OC2=O | 15.7% [at 38.5 µM]
C/C=C1/C[N+](C)([O-])C2Cc3c([nH]c4ccccc34)C(=O)CC1C2C(=O)OC (configuration not stated) | 8.37% [at 38.5 µM]
COc1cc(O)cc(O[C@@H]2O[C@H](CO)[C@@H](O[C@@H]3OC[C@](O)(CO)[C@H]3O)[C@H](O)[C@H]2O)c1OC | -0.489% [at 25.3 µM]
